PubChem BioAssay (EPA / NIEHS)
Several values for one entry are separate records, joined by “and”; a condition that tells them apart may be missing. Equal entries are not always repeated. The source holds several records for some structures; these can differ, active in one and inactive in another. Activity calls are given as the source filed them. Rule for the calls: active = hit-call score of the fitted dose curve at least 0.9, where 1 is the maximum; inactive = score below 0.9.

What was measured:
[1] = ATG_GLI_CIS: Attagene CIS-FACTORIAL HepG2 Assay for human Zinc Finger Protein GLI1 (AID 2282945); details: HepG2, Attagene cis-factorial reporter mRNA, GLI element; actives raise or lower the signal
Procedure, shortened: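 Bidirectional curve fits relative to DMSO, using reporter mRNA levels from RT-PCR plus capillary electrophoresis. Cells were HepG2 transiently carrying cis-regulated reporter constructs, harvested 24 h after dosing.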

[2] = biological target: Bile acid receptor (Homo sapiens) (UniProt Q96RI1); assay: ATG_IR1_CIS: Attagene CIS-FACTORIAL HepG2 Assay for human Nuclear Receptor Subfamily 1 Group H Member 4 (NR1H4), IR1 submotif (AID 2282946); details: IR1 reporter transcription, actives raise or lower the signal
Sequence of Bile acid receptor (Homo sapiens) (Q96RI1 whole entry, looked up, the tested form may be a part): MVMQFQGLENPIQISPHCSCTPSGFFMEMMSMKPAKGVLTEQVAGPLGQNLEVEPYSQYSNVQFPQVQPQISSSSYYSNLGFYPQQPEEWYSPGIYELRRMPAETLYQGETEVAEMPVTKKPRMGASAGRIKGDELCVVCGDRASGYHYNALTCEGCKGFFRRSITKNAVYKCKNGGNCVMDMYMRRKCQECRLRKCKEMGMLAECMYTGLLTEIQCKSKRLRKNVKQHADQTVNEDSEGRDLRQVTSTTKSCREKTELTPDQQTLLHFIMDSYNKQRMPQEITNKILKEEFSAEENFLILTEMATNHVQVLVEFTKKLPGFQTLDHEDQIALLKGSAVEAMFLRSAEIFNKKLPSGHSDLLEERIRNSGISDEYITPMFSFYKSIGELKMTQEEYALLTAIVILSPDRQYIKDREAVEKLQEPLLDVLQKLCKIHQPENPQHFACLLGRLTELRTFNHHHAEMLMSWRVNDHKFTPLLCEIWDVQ
Procedure, shortened: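 Cells (human HepG2) carry transiently transfected cis-promoter reporter transcription units. Compounds are incubated 24 h, total RNA is reverse-transcribed and amplified, and labelled fragments are resolved by capillary electrophoresis. Curves use DMSO as baseline.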

[3] = ATG_GRE_CIS: Attagene CIS-FACTORIAL HepG2 Assay for human Glucocorticoid Response Elements (GRE) (AID 2282947); details: HepG2 GRE cis-reporter, Attagene multiplex mRNA; actives raise or lower the signal
Procedure, shortened: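 Assay uses human hepatoma HepG2 cells transfected with cis-promoter reporter units, exposed 24 h. mRNA from reporters detected by RT-PCR plus capillary electrophoresis; DMSO serves as negative control and baseline.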

[4] = ATG_ISRE_CIS: Attagene CIS-FACTORIAL HepG2 Assay for human Interferon Regulatory Factor 1 (IRF1) binding to an Interferon-Stimulated Response Element (ISRE) (AID 2282948); details: HepG2 ISRE cis-reporter (Attagene), mRNA transcription readout; actives raise or lower the signal
Procedure, shortened: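 Transiently transfected HepG2 cells carrying cis-element reporter units, dosed 24 hours. Reporter mRNA quantified by RT-PCR, fluorescent primer extension, HpaI digestion and capillary electrophoresis. Bidirectional fitting relative to DMSO.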

[5] = ATG_M_32_CIS: Attagene CIS-FACTORIAL HepG2 Assay for M32 Transcription Factor (Internal Marker) (AID 2282949); details: HepG2 Attagene cis-factorial M32 reporter, mRNA; actives raise or lower the signal;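 note: background control marker of the multiplexed CIS panel rather than a real target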
Procedure, shortened: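 Following 24 h chemical exposure of HepG2 cells transiently expressing cis-promoter reporter constructs, reporter transcript levels were determined by RT-PCR with fluorescent labelling and capillary electrophoresis, then fitted bidirectionally against DMSO.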

[6] = ATG_M_06_CIS: Attagene CIS-FACTORIAL HepG2 Assay for M06 Transcription Factor (Internal Marker) (AID 2282950); details: HepG2 Attagene CIS-FACTORIAL M06 internal marker reporter; actives raise or lower the signal
Procedure, shortened: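 HepG2 cells transiently transfected with cis-regulated multiple reporter transcription units were exposed to chemical for 24 h; reporter mRNA was quantified by RT-PCR, 6-FAM primer labelling, HpaI digestion and capillary electrophoresis, fitted bidirectionally against DMSO.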

[7] = biological target: Hypoxia-inducible factor 1-alpha (Homo sapiens) (UniProt Q16665); assay: ATG_HIF1a_CIS: Attagene CIS-FACTORIAL HepG2 Assay for human Hypoxia Inducible Factor 1 (HIF1A) (AID 2282951); details: HepG2 Attagene cis-factorial HIF1a reporter transcription; actives raise or lower the signal
Sequence of Hypoxia-inducible factor 1-alpha (Homo sapiens) (Q16665 whole entry, looked up): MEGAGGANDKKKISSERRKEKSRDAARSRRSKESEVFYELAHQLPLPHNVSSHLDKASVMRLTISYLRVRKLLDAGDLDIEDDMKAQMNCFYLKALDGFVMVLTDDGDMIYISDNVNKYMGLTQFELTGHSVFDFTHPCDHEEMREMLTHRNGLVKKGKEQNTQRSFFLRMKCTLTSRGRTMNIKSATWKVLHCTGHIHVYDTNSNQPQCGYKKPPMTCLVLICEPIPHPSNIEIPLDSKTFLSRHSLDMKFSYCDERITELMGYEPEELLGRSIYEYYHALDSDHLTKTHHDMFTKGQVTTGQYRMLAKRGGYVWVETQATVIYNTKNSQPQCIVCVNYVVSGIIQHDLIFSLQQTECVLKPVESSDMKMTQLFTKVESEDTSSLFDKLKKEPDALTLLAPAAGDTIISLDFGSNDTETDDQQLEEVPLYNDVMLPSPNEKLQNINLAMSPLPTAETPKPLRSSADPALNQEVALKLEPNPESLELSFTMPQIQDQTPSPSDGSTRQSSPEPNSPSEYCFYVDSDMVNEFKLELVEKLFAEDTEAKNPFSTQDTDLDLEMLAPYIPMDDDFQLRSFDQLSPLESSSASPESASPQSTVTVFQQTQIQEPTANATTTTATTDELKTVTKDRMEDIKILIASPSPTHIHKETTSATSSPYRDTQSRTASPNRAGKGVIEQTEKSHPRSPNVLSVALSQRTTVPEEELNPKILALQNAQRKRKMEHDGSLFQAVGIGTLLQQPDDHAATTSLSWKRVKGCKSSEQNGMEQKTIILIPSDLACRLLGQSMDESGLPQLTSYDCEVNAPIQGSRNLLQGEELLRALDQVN
Procedure, shortened: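 Endogenous-TF cis reporter readout, human HepG2 cells, 24 h incubation; mRNA detected via RT-PCR and capillary electrophoresis fluorescence; DMSO-normalised bidirectional fitting.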

[8] = biological target: Hepatocyte nuclear factor 6 (Homo sapiens) (UniProt Q9UBC0); assay: ATG_HNF6_CIS: Attagene CIS-FACTORIAL HepG2 Assay for human Hepatocyte Nuclear Factor 6 (HNF6) (AID 2282952); details: HepG2 Attagene cis-factorial HNF6 reporter transcription; actives raise or lower the signal
Sequence of Hepatocyte nuclear factor 6 (Homo sapiens) (Q9UBC0 whole entry, looked up, the tested form may be a part): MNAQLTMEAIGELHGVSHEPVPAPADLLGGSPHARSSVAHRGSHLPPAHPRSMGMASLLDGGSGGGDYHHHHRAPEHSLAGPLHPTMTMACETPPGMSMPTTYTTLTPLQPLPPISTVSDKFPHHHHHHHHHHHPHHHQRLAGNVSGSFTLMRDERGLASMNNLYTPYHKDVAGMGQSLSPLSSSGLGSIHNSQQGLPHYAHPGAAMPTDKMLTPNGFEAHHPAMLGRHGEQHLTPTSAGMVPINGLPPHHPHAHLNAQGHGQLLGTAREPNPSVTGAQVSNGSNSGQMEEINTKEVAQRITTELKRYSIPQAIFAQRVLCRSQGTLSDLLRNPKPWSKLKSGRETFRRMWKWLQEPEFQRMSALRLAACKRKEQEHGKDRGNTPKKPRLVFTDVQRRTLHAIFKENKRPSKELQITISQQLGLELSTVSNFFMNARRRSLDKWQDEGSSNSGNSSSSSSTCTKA
Procedure, shortened: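 Reporter mRNA induction or loss in HepG2 after 24 h exposure; transient cis-MRTU transfection; fragments quantified by capillary electrophoresis; bidirectional analysis, DMSO as negative control.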

[9] = biological target: Heat shock factor protein 1 (Homo sapiens) (UniProt Q00613); assay: ATG_HSE_CIS: Attagene CIS-FACTORIAL HepG2 Assay for human Heat Shock Transcription Factor 1 (HSE) (AID 2282953); details: HepG2 HSE cis-reporter, Attagene RNA transcription; actives raise or lower the signal
Sequence of Heat shock factor protein 1 (Homo sapiens) (Q00613 whole entry, looked up): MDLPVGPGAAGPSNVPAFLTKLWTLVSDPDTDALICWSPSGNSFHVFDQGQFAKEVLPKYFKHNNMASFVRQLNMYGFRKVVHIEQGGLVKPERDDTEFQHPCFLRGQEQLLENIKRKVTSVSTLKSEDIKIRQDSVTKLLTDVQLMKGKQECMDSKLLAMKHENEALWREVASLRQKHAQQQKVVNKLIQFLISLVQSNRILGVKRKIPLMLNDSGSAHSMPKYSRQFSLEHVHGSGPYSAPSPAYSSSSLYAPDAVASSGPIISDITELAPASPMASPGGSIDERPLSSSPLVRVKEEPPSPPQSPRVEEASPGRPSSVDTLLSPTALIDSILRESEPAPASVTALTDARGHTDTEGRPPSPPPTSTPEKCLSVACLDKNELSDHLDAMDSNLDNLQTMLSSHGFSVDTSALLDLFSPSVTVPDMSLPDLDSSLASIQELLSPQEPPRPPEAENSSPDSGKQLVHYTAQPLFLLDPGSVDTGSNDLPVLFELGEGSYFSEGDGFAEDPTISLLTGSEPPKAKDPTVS
Procedure, shortened: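 HepG2 cells transiently transfected with multiple reporter transcription units under cis-regulatory promoter control, measuring endogenous transcription factor activity. After 24 h chemical exposure, reporter mRNA quantified by RT-PCR, fluorescent labelling, HpaI digestion and capillary electrophoresis; bidirectional fit versus DMSO.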

[10] = ATG_MRE_CIS: Attagene CIS-FACTORIAL HepG2 Assay for human Metal Responsive Element (MRE) (AID 2282954); details: HepG2 MRE cis-reporter transcription, Attagene multiplex; actives raise or lower the signal
Procedure, shortened: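 After a 24 h chemical exposure, transiently transfected HepG2 cells yield RNA whose reporter sequences are amplified, FAM-labelled and sized by capillary electrophoresis. Curves are fitted bidirectionally relative to DMSO.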

[11] = ATG_PBREM_CIS: Attagene CIS-FACTORIAL HepG2 Assay for human Phenobarbital-responsive Enhancer Module (PBREM) (AID 2282955); details: HepG2 PBREM cis-reporter, Attagene multiplexed transcription; actives raise or lower the signal
Procedure, shortened: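 Readout: reporter mRNA, fluorescent RT-PCR fragments separated by capillary electrophoresis. System: HepG2 transiently transfected with cis-regulated reporter units. Exposure: 24 h. Analysis: bidirectional, DMSO baseline.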

[12] = biological target: Paired box protein Pax-6 (Homo sapiens) (UniProt P26367); assay: ATG_Pax6_CIS: Attagene CIS-FACTORIAL HepG2 Assay for human Paired Box 6 (PAX6) (AID 2282956); details: HepG2 CIS-FACTORIAL PAX6 reporter transcription, RNA readout; actives raise or lower the signal
Sequence of Paired box protein Pax-6 (Homo sapiens) (P26367 whole entry, looked up): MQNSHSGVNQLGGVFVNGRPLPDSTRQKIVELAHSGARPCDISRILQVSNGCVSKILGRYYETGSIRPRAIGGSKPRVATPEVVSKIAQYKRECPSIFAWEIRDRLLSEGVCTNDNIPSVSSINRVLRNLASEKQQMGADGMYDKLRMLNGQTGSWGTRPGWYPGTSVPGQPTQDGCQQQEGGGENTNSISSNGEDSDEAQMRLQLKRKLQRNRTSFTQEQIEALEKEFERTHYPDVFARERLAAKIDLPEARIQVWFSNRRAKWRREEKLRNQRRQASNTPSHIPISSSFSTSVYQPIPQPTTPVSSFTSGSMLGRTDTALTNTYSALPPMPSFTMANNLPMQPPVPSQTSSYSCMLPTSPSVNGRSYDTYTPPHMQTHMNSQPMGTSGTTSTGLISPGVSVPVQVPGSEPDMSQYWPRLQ
Procedure, shortened: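 HepG2 cells transiently transfected with cis-promoter-driven multiplexed reporter units sensing endogenous transcription factor activity; 24 h chemical exposure. Reporter mRNA quantified by RT-PCR, 6-FAM labelling, HpaI digestion and capillary electrophoresis; bidirectional fit versus DMSO baseline.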

[13] = ATG_PXRE_CIS: Attagene CIS-FACTORIAL HepG2 Assay for human Pregnane X Receptor Element (PXRE) (AID 2282957); details: HepG2 Attagene CIS-FACTORIAL PXRE reporter, mRNA; actives raise or lower the signal
Procedure, shortened: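 Transiently transfected HepG2 cells were dosed and incubated for 24 h. RNA was then isolated, DNase-treated, reverse-transcribed and reporter sequences amplified. Labeled, HpaI-digested fragments were quantified by capillary electrophoresis against DMSO.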

[14] = ATG_PPRE_CIS: Attagene CIS-FACTORIAL HepG2 Assay for human Peroxisome Proliferator-activated Response Element (PPRE) (AID 2282958); details: HepG2 PPRE cis-element reporter, Attagene transcription factor profiling; actives raise or lower the signal
Procedure, shortened: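 After human HepG2 hepatoma cells were transiently transfected with cis-promoter reporter constructs, they were exposed to test chemicals for 24 hours. Reporter RNA was then reverse-transcribed, PCR-amplified, FAM-labeled, HpaI-digested and quantified by capillary electrophoresis.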

[15] = ATG_RORE_CIS: Attagene CIS-FACTORIAL HepG2 Assay for human RAR-related Orphan Receptor Element (RORE) (AID 2282959); details: HepG2 Attagene cis-factorial RORE reporter, mRNA; actives raise or lower the signal
Procedure, shortened: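 Measured here: transcript induction of a cis-regulated reporter in HepG2 cells transiently transfected via FuGene 6. After 24 h, RNA was processed by RT-PCR and fluorescent capillary electrophoresis; DMSO defined baseline activity.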

[16] = ATG_Sox_CIS: Attagene CIS-FACTORIAL HepG2 Assay for human SRY-box transcription factor (SOX) (AID 2282960); details: HepG2 Attagene cis-factorial SOX reporter, mRNA; actives raise or lower the signal
Procedure, shortened: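 Using transiently transfected HepG2 cells, reporter transcription driven by cis elements was assessed 24 h after dosing. Signal was fluorescence of capillary-separated RT-PCR products, with DMSO defining baseline activity.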

[17] = biological target: Transcription factor Sp1 (Homo sapiens) (UniProt P08047); assay: ATG_Sp1_CIS: Attagene CIS-FACTORIAL HepG2 Assay for human Specificity Protein 1 (Sp1) (AID 2282961); details: HepG2 Sp1 cis-reporter transcription, actives raise or lower the signal
Sequence of Transcription factor Sp1 (Homo sapiens) (P08047 whole entry, looked up): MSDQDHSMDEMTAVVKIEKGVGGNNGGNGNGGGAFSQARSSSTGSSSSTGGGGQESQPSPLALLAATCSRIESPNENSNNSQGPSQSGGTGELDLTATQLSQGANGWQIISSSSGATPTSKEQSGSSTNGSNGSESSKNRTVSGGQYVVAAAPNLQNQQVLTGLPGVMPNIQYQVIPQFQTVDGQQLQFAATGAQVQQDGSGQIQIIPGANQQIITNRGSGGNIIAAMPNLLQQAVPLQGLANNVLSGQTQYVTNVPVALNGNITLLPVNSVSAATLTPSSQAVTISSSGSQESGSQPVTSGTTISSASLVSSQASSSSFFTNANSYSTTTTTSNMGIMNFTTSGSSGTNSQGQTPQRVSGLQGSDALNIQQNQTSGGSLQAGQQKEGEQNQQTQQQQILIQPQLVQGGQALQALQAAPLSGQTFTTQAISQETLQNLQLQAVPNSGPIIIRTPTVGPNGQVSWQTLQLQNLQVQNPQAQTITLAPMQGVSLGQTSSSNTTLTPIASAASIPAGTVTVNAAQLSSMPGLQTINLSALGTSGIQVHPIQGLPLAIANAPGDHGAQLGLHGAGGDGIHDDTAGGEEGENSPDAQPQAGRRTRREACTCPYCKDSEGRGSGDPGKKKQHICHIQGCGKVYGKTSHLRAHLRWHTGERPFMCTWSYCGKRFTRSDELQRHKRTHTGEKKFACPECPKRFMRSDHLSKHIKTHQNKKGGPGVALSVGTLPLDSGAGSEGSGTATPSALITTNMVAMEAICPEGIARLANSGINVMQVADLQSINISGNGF
Procedure, shortened: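 After transient transfection of HepG2 cells with cis-promoter reporter units and 24 h chemical treatment, reporter transcripts were quantified by RT-PCR and capillary electrophoresis fluorescence. Gain- and loss-of-signal fitted against DMSO.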

[18] = ATG_SREBP_CIS: Attagene CIS-FACTORIAL HepG2 Assay for human Sterol Regulatory Element Binding (SREBP) (AID 2282962); details: HepG2 Attagene cis-factorial SREBP reporter, mRNA; actives raise or lower the signal
Procedure, shortened: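 HepG2 cells transiently transfected with multiplexed cis-promoter reporter units sensing endogenous transcription factors; reporter mRNA measured 24 h after dosing by RT-PCR, 6-FAM labeling, HpaI digestion and capillary electrophoresis. Bidirectional fit versus DMSO.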

[19] = biological target: Signal transducer and activator of transcription 3 (Homo sapiens) (UniProt P40763); assay: ATG_STAT3_CIS: Attagene CIS-FACTORIAL HepG2 Assay for human Signal Transducer and Activator of Transcription 3 (STAT3) (AID 2282963); details: HepG2, Attagene cis-factorial STAT3 reporter transcription; actives raise or lower the signal
Sequence of Signal transducer and activator of transcription 3 (Homo sapiens) (P40763 whole entry, looked up): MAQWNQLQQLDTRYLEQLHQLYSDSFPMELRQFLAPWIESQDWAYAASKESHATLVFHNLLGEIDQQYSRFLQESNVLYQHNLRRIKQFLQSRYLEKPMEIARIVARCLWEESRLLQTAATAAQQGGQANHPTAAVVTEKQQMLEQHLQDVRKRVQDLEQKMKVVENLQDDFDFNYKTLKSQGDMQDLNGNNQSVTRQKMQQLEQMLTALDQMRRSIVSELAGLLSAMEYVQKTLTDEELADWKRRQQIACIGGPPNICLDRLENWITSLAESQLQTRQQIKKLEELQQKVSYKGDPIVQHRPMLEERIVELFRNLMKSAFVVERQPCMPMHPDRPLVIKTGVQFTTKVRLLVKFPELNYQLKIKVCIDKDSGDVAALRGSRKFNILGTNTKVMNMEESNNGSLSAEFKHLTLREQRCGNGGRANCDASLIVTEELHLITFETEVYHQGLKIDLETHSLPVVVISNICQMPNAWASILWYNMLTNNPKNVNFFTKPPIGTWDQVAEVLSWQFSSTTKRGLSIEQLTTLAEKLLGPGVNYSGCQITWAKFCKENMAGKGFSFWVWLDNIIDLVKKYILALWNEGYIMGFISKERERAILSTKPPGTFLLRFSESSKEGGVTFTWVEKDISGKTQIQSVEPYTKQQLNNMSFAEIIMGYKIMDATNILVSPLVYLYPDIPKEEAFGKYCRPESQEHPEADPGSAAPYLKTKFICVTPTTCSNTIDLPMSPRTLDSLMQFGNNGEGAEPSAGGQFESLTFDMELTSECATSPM
Procedure, shortened: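 After a 24 h compound incubation, total RNA from MRTU-transfected HepG2 cells was converted to cDNA and reporter sequences PCR-amplified, labelled and profiled by capillary electrophoresis. Gain and loss of signal were referenced to DMSO.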

[20] = ATG_TA_CIS: Attagene CIS-FACTORIAL HepG2 Assay for human TA Basal Promoter (AID 2282964); details: HepG2 Attagene CIS-factorial TA basal promoter reporter; actives raise or lower the signal
Procedure, shortened: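 HepG2 cells transiently transfected with multiplexed cis-promoter reporter units, dosed 24 h. Reporter mRNA measured by RT-PCR, 6-FAM labelling, HpaI digestion and capillary electrophoresis; bidirectional fit versus DMSO baseline, serving as background control.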

Measured: AC50

FC(F)(F)C(F)(F)C(F)(F)C(F)(F)C(F)(F)C(F)(F)C(F)(F)I
not listed: [20]
inactive: all other assays above

O[Si](c1ccccc1)(c1ccccc1)c1ccccc1
active: [1] 134 µM | [2] 10.2 µM | [10] 33.3 µM | [13] 0.897 µM | [18] 69.1 µM
not listed: [20]
inactive: all other assays above

CCCCCCCCC(F)(F)C(F)(F)C(F)(F)C(F)(F)C(F)(F)C(F)(F)F
inactive: all assays above

C=C(C)C(=O)OCC(F)(F)C(F)(F)C(F)(F)C(F)(F)C(F)(F)C(F)(F)C(F)(F)F
inactive: all assays above

COC(OC(C)=O)c1ccccc1 (stereo not given)
not listed: [20]
inactive: all other assays above

C=CC(=O)OCC(F)(F)C(F)(F)C(F)(F)C(F)(F)C(F)(F)C(F)(F)C(F)(F)F
inactive: all assays above

OCCCC(F)(F)C(F)(F)C(F)(F)C(F)(F)C(F)(F)C(F)(F)C(F)(F)F
inactive: [1] | [2] | [3] | [4] | [5] | [6] | [7] | [8] | [9] | [10] | [13] | [14] | [15] | [16] | [17] | [18] | [19]
active: [3] 96.3 µM | [5] 233 µM | [7] 197 µM | [8] 83 µM | [9] 95.1 µM | [10] 50 µM | [12] 50 µM and 41.8 µM | [13] 79.6 µM | [15] 247 µM | [16] 68.9 µM | [17] 96.5 µM | [18] 50 µM | [19] 78.9 µM

CCCCCCS
active: [4] 133 µM
inactive: all other assays above

CCCCOc1ccc(N)cc1
inactive: all assays above

C=CC(F)(F)C(F)(F)C(F)(F)C(F)(F)C(F)(F)C(F)(F)C(F)(F)C(F)(F)C=C
not listed: [20]
inactive: all other assays above

CC(C)=CCCC(C)CCOC(=O)C(C)C (stereo not given)
not listed: [20]
inactive: all other assays above

O=C(O)C(F)(F)C(F)(F)OC(F)(F)F
inactive: all assays above
